From publication PMC7819943, “Rice protein-binding microarrays: a tool to detect cis-acting elements near promoter regions in rice”
The full ranking holds about 35,000 sequences; the median of “fluorescence intensity (a.u.)” is about 10,000, and the highest 2% start at about 52,000. Many of the other results were omitted from the sample, so the highest values are more common in it than they were.

The sequences below were run against T1, OsWOX13 (Oryza sativa, UniProt Q5QMM3 1-267) (assay: protein-binding microarray (RPBM); PBS, 2% BSA, 51.3 ng/ul salmon testes DNA, 50 uM zinc acetate, 200 nM TF, 25 C, 1 h; high values mean tight binding). Conditions: protein: recombinant; tags: N-terminal polyhistidine and DsRed monomer fusion (pET32a); label: CyDye5-dUTP incorporated in the synthesized complementary strand; 3' TTTTT single-stranded linker to array surface; dsDNA, one strand shown.
T1 sequence: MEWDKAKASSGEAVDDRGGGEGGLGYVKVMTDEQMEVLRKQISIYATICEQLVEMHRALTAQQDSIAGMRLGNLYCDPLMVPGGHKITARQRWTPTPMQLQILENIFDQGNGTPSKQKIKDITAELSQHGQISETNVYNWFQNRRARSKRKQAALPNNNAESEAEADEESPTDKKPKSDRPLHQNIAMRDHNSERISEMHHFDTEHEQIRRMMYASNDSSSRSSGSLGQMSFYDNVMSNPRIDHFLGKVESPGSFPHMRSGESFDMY
Method in brief: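 Transcription factors were each fused at the N-terminus to a polyhistidine tag plus DsRed and expressed in E. coli BL21-CodonPlus before Ni–NTA purification. Binding to a double-stranded custom Agilent array was carried out with 200 nM protein at 25 °C for 1 h in PBS, 2% BSA, salmon testes DNA and 50 µM zinc acetate. The binding signal is per-feature fluorescence intensity, in arbitrary units, on an Axon 4000B scanner.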
“ATCATAATTAAATATATTTTCATAATAAATTTGTCTTTAGCGGAGTCACCTAGTGCAG” was tested, and the binding signal was 31000 fluorescence intensity (a.u.).
For “CTAATTACTATCCATCATGTTTCTGTGGACGCGCGGCTCACGGAGTCACCTAGTGCAG”, the binding signal was 9700 fluorescence intensity (a.u.).
In the case of “ATTACTTATCTGATTTACGATCCGACTTAACCACTGTATTCGGAGTCACCTAGTGCAG”, the binding signal is reported as 4150 fluorescence intensity (a.u.).
In the case of “TTTGATTAATTCAGTGCTTCCTTCCCGTTACATTACACTGCGGAGTCACCTAGTGCAG”, the binding signal is reported as 54000 fluorescence intensity (a.u.).
For “TAAATTGCGCAAAATTTATTCACGTAGATTAAGAGTCCATCGGAGTCACCTAGTGCAG”, the binding signal was 10700 fluorescence intensity (a.u.).
In the case of “CCATGATGATGAGTCATTTTAACAGTCTGCAAGTACTAAACGGAGTCACCTAGTGCAG”, the binding signal is reported as 8500 fluorescence intensity (a.u.).
“ATGGTTGATTGATTGCATATATTTGAACAAATGATCTTTGCGGAGTCACCTAGTGCAG” was tested, and the binding signal was 65500 fluorescence intensity (a.u.).
In the case of “AGGAGGCGGGGCGGGGCGGCGGCGGCGGCGGCGGCGCCCGCGGAGTCACCTAGTGCAG”, the binding signal is reported as 5340 fluorescence intensity (a.u.).
With “TTAATATAAAAGTAATTATTTAAATTGTAGAAACAATTTACGGAGTCACCTAGTGCAG” the binding signal was 5710 fluorescence intensity (a.u.).
“GGCCTAATTCATTGACGGGAACTAAGTGGGCTGAATTCGTCGGAGTCACCTAGTGCAG” was tested, and the binding signal was 7250 fluorescence intensity (a.u.).
With “TAATCAATTAAGAAATTAATTAATCCTTTGCTCCCTGATTCGGAGTCACCTAGTGCAG” the binding signal was 54400 fluorescence intensity (a.u.).
In the case of “GTTTGATTGTTTTCTAGTGTACTACACTTCCCTAGAACGTCGGAGTCACCTAGTGCAG”, the binding signal is reported as 55000 fluorescence intensity (a.u.).
In the case of “TATTTTGTAATCATTTGTTTTATATTTGAATTCCTGTCAGCGGAGTCACCTAGTGCAG”, the binding signal is reported as 3710 fluorescence intensity (a.u.).
For “TCCGTGATTAGCCATAAGTGCTACAGTAACCCACATGTGCCGGAGTCACCTAGTGCAG”, the binding signal was 35800 fluorescence intensity (a.u.).
For “GTTAATTAATTATATTATAATAATTCTCTCAATTTGTCGCCGGAGTCACCTAGTGCAG”, the binding signal was 65500 fluorescence intensity (a.u.).
For “ACCTTTTCCGCGTGTTGTGTCTGTTTGTTGAAGATGAATTCGGAGTCACCTAGTGCAG”, the binding signal was 3280 fluorescence intensity (a.u.).
With “TCCGATTAATGTGGAAATTTCTAGCCTCCACAGCGAACGTCGGAGTCACCTAGTGCAG” the binding signal was 8650 fluorescence intensity (a.u.).
For “TTAATTGATCAATAATCACTGTTCCTTCTCAAGTAGTCAACGGAGTCACCTAGTGCAG”, the binding signal was 64600 fluorescence intensity (a.u.).
In the case of “GATGTGACTGAAAAGTTGTATGTGTATGACAGGTTGATGTCGGAGTCACCTAGTGCAG”, the binding signal is reported as 8260 fluorescence intensity (a.u.).
“GGATTTGATCGATTGGATTTCGATTTGGCCCGCGATTTGGCGGAGTCACCTAGTGCAG” was tested, and the binding signal was 4010 fluorescence intensity (a.u.).
In the case of “GAATAGACCGAAATTAATTAAGGCAGTAATCACCCAGATGCGGAGTCACCTAGTGCAG”, the binding signal is reported as 16100 fluorescence intensity (a.u.).
“AGGTTGCAATCATTGGCCAGACGTTGCATGTCGTTGTTGACGGAGTCACCTAGTGCAG” was tested, and the binding signal was 13700 fluorescence intensity (a.u.).
With “AATAACTGATGACTGTGAATGATTGATACGATGTAGTAGGCGGAGTCACCTAGTGCAG” the binding signal was 65300 fluorescence intensity (a.u.).
With “TATTAATTTAATAAAATTAATTTGGTAATGTAAATATTATCGGAGTCACCTAGTGCAG” the binding signal was 15600 fluorescence intensity (a.u.).
For “ATATAAATTGACTATTAAATATATTGACTATATGTAAATTCGGAGTCACCTAGTGCAG”, the binding signal was 25600 fluorescence intensity (a.u.).
“TCTAATTTATTAGAGCGCCACATGACGGCTTGAGAGCGTTCGGAGTCACCTAGTGCAG” was tested, and the binding signal was 19200 fluorescence intensity (a.u.).
“ATTCATTAATCTGTACTAATTGATATTGCTAAGCAGCTGCCGGAGTCACCTAGTGCAG” was tested, and the binding signal was 34200 fluorescence intensity (a.u.).
In the case of “CTTTAAAATTAATTAAATTTGAAAATTAGTAACGAGGGGACGGAGTCACCTAGTGCAG”, the binding signal is reported as 26700 fluorescence intensity (a.u.).
“TCTTGCCAACTGATTGATCGATCCTGGAAGCTTGCTGCTGCGGAGTCACCTAGTGCAG” was tested, and the binding signal was 37900 fluorescence intensity (a.u.).
With “TTAAAATTAAACTTTTGCAGTCTTTCTAATTTGCCTCCTCCGGAGTCACCTAGTGCAG” the binding signal was 5220 fluorescence intensity (a.u.).
With “CGTGATTAGAATCCATCTCCGACCGACCGCACATACAAAGCGGAGTCACCTAGTGCAG” the binding signal was 43300 fluorescence intensity (a.u.).
“CGTAGAAGGGATTGGGTGAAATTACATGGGCATATAGGGACGGAGTCACCTAGTGCAG” was tested, and the binding signal was 4240 fluorescence intensity (a.u.).
For “GTTAATTAGATCATGATAAAGATTAATGTATAGATCGAGGCGGAGTCACCTAGTGCAG”, the binding signal was 62000 fluorescence intensity (a.u.).
For “TCTAATTTCTTCCCTTGCAGATTGATCTTGTTAGTGAGCCCGGAGTCACCTAGTGCAG”, the binding signal was 20700 fluorescence intensity (a.u.).
With “GTCAAGTAACTGAACATTTTAATTGCTGCCGATTATTACCCGGAGTCACCTAGTGCAG” the binding signal was 13400 fluorescence intensity (a.u.).
With “CATCGAACATCATGAATTTGATTGGCTTCTACTTTCACGACGGAGTCACCTAGTGCAG” the binding signal was 17100 fluorescence intensity (a.u.).
With “ATCCTTATTAATTTAATTTAACAAAGTCAACTTGATTTCCCGGAGTCACCTAGTGCAG” the binding signal was 23100 fluorescence intensity (a.u.).
With “TAAGACTAATTATTCTTTTAGTAATAGACGACGTACTCGCCGGAGTCACCTAGTGCAG” the binding signal was 22300 fluorescence intensity (a.u.).
“TATATGGATTAACAGATAATTAGCAGCGGGGTTAGCAAAACGGAGTCACCTAGTGCAG” was tested, and the binding signal was 21000 fluorescence intensity (a.u.).
“AATGCAGGAACAGCATAAGCTTTGCGTATATTTGTATTAACGGAGTCACCTAGTGCAG” was tested, and the binding signal was 65500 fluorescence intensity (a.u.).
For “GTGATTGATTCGATTGATTGCCGCATCCACAGTTCTTTTCCGGAGTCACCTAGTGCAG”, the binding signal was 54700 fluorescence intensity (a.u.).
“GTGTCGCCAGTGATTGCAGTTTCAGTTCGAAATTTCTCTACGGAGTCACCTAGTGCAG” was tested, and the binding signal was 9490 fluorescence intensity (a.u.).
